High-throughput results: PubChem BioAssay, several laboratories
A selection: hits, their analogues and other compounds. The true share with any hit is near 27%.
CYP2C19 inhib: blocks human cytochrome P450 2C19; inhibition, % at 5 µM; 96,000 tested, 21% active; P33261; AID 778; CYP2C19 Supersomes, luciferin-H EGE luminescence, 30 min;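 active means CYP2C19 inhibition above a set limit at 5 µM in the primary screen, cut at about 50% in these data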
sEH act: soluble epoxide hydrolase (human) activation | AID 717 | activation, % at 2 µM | 91,000 tested, 0.04% active | P34913 | purified human sEH enzymatic activity, activator screen; in the data active means activation above about 37%
CYP2C9 inh: inhibitors of human CYP2C9; CYP2C9 Supersomes, luciferin-H conversion, luminescence; inhibition, % at 5 µM; 96,000 tested, 20% active; AID 777;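 active means blocking of liver enzyme CYP2C9 beyond about 50% at 5 µM, limit read from the data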
Target sequence (P11712 whole entry, looked up): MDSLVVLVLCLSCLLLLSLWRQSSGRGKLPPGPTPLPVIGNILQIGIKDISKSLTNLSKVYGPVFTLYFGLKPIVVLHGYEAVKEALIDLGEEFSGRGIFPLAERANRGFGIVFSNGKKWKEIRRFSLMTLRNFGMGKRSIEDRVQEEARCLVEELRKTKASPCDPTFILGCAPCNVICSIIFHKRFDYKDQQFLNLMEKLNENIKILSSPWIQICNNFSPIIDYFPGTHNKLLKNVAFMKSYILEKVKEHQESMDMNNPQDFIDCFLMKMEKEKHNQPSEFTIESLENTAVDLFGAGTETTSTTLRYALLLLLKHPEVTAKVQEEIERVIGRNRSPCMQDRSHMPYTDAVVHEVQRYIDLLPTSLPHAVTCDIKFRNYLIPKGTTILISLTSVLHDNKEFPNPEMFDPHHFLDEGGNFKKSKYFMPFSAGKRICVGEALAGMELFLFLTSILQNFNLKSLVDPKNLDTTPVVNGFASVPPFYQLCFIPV
CYP2C9 act: CYP2C9 (human) activation. P11712. recombinant CYP2C9, luciferin-H conversion, luminescence; stronger effect = higher value; factor 1 = untreated enzyme, 0 = blocked. activation factor at 5 µM. 96,000 tested, 1.4% active. AID 1024;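 active means activation factor of 2 or more for CYP2C9 at a 5 µM dose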
sEH inhibitor: soluble epoxide hydrolase (human) inhibition; P34913; recombinant human sEH enzymatic activity assay; inhibition, % at 2 µM; 91,000 tested, 0.34% active; in the data active means inhibition above about 80%
CYP2C19 act: activators of human cytochrome P450 2C19. P33261. AID 1025. recombinant CYP2C19, luciferin-H EGE luminescence; stronger effect = higher value; 0 = fully inhibited enzyme, 1 = untreated enzyme. 96,000 tested, under 10 active. activation factor at 5 µM;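 active means activation factor of at least 2 at 5 µM in the primary screen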
A number is an active result.

`Cc1nn(Cc2ccccc2Cl)c(C)c1N` gave CYP2C19 inhib 74.6, sEH act inactive, CYP2C9 inh inactive, CYP2C9 act inactive, sEH inhibitor inactive and CYP2C19 act inactive.
`Cc1[nH]n(C(C)(C)C)c(=O)c1Sc1ccccc1` gave CYP2C19 inhib inactive, sEH act inactive, CYP2C9 inh inactive, CYP2C9 act inactive, sEH inhibitor inactive and CYP2C19 act inactive.
`CCc1ccc(N2CC(C(=O)N/N=C/c3cccc([N+](=O)[O-])c3)CC2=O)cc1` (centres undefined) gave CYP2C19 inhib inactive, sEH act inactive, CYP2C9 inh 69, CYP2C9 act inactive, sEH inhibitor inactive and CYP2C19 act inactive.
For O=C(c1ccc(F)cc1)c1cn[nH]c1-c1ccccc1O the results were CYP2C19 inhib inactive, sEH act inactive, CYP2C9 inh inactive, CYP2C9 act inactive, sEH inhibitor inactive and CYP2C19 act inactive.
`Cc1ccc2c(CC(=O)OC3CCOC3=O)coc2c1` (centres undefined) gave CYP2C19 inhib inactive, CYP2C9 inh inactive, CYP2C9 act inactive and CYP2C19 act inactive.
`Cc1cc(N)n2ncc(-c3ccccc3)c2n1` gave CYP2C19 inhib inactive, sEH act inactive, CYP2C9 inh inactive, CYP2C9 act inactive, sEH inhibitor inactive and CYP2C19 act inactive.
For CCn1c(CCNC(=O)c2cccs2)nnc1SCC(=O)Nc1nc(-c2ccccc2)cs1 the results were sEH act inactive and sEH inhibitor inactive.
`O=C(Cc1coc(-c2ccc(F)cc2)n1)NCc1ccccc1` gave CYP2C19 inhib inactive, CYP2C9 inh inactive, CYP2C9 act inactive and CYP2C19 act inactive.
For Cn1c(=O)[nH]c(=O)c2c1nc(Br)n2CCSc1nc2ccccc2o1 the results were CYP2C19 inhib inactive, sEH act inactive, CYP2C9 inh inactive, CYP2C9 act inactive, sEH inhibitor inactive and CYP2C19 act inactive.
Screening CCC(Oc1ccccc1)C(=O)Nc1ccccc1OC (centres undefined) returned CYP2C19 inhib inactive, sEH act inactive, CYP2C9 inh inactive, CYP2C9 act inactive, sEH inhibitor inactive and CYP2C19 act inactive.
Screening CCOc1ccccc1NC(=O)C1CCN(c2ccc(S(=O)(=O)N3CCCC3)cc2)CC1 returned CYP2C19 inhib inactive, sEH act inactive, CYP2C9 inh 54.4, CYP2C9 act inactive, sEH inhibitor inactive and CYP2C19 act inactive.
CC(C)(CSc1nncn1N)NS(=O)(=O)c1ccc(Cl)cc1 was read as CYP2C19 inhib 95.0, sEH act inactive, CYP2C9 inh 50.6, CYP2C9 act inactive, sEH inhibitor inactive and CYP2C19 act inactive.
O=C1CCCN1c1ccc(S(=O)(=O)Nc2ccc3c(c2)OCCO3)cc1 was read as CYP2C19 inhib inactive, sEH act inactive, CYP2C9 inh inactive, CYP2C9 act inactive, sEH inhibitor inactive and CYP2C19 act inactive.
Screening COc1ccc(CCNC(=O)COC(=O)c2ccc(Br)o2)cc1OC returned CYP2C19 inhib 71, sEH act inactive, CYP2C9 inh 80, CYP2C9 act inactive, sEH inhibitor inactive and CYP2C19 act inactive.
O=C(N/N=C/c1ccc(Br)o1)/C(=C/c1ccc([N+](=O)[O-])cc1)NC(=O)c1ccccc1 was read as CYP2C19 inhib 52, sEH act inactive, CYP2C9 inh inactive, CYP2C9 act inactive, sEH inhibitor inactive and CYP2C19 act inactive.
`C=CCNC(=S)NNC(=O)c1ccc(OC(C)C)cc1` gave CYP2C19 inhib inactive, sEH act inactive, CYP2C9 inh inactive, CYP2C9 act inactive, sEH inhibitor inactive and CYP2C19 act inactive.
For COc1ccc(N2CCN(C(=O)CSc3nnc4c(C)cc5ccc(C)c(C)c5n34)CC2)cc1 the results were CYP2C19 inhib inactive, sEH act inactive, CYP2C9 inh inactive, CYP2C9 act inactive, sEH inhibitor inactive and CYP2C19 act inactive.
`O=c1[nH]c(CSc2nc3ccccc3o2)nc2c1cnn2-c1ccccc1` gave CYP2C19 inhib 78, CYP2C9 inh 68, CYP2C9 act inactive and CYP2C19 act inactive.
`Cc1ccc2cc3c(NC(=O)C(C)C)nn(C)c3nc2c1` gave CYP2C19 inhib inactive, sEH act inactive, CYP2C9 inh 70, CYP2C9 act inactive, sEH inhibitor inactive and CYP2C19 act inactive.
Screening Cc1nnc(SCC(=O)Nc2sccc2C(N)=O)n1Cc1ccccc1 returned CYP2C19 inhib 76, CYP2C9 inh inactive, CYP2C9 act 2.3 and CYP2C19 act inactive.
